Drawing on PubChem BioAssay (Tox21), this text covers outcome for eleven molecules.

Activity calls are given as the source filed them. Calls follow the shape of the dose curve; as a rule, active = well fitted curve in the direction sought with a large enough effect in the repeat runs; inconclusive = weak or mixed curves; inactive = flat fitted curve, though single readings scatter.

The nature of the assay: qHTS assay to test for compound auto fluorescence at 460 nm (blue) in HEK293 cell free culture (AID 720681). To be noted: cell-free medium, autofluorescence 405/460 nm (blue); series mostly up to 46 µM. An excerpt: U.S. Tox21 Program National Center for Advancing Translational Sciences [NCATS] NIH Chemical Genomics Center [NCGC] U.S. Environmental Protection Agency [EPA] National Institutes of Environmental Health Sciences [NIEHS] National Toxicology Program [NTP] U.S. Food and Drug Administration [FDA] Tox21 Assay Overview: Compound auto fluorescence often interferes with screening of the compound library against various biological targets and signaling pathways. Some of these compounds may have fluorophoric properties. Such properties may interfere with the assay outputs resulting in false positives and/or negatives. To decrease such complications and ensure the compound activities are relevant in terms of biological response, the Tox21 10K compound library was screened for auto fluorescence. From the fluorophores used as reporter signals in our screening assays, the auto fluorescence equivalencies of compounds against three fluorophores have been evaluated: Triamterene, Fluorescein and Rose Bengal sodium for blue, green and red fluorescence, respectively. The fluorescence intensities were measured using Excitation/Emission wavelengths at 405/460nm, 485/535nm and 540/590nm for blue, green and red labels, respectively. This assay includes the blue fluorescence data.
Tox21 Assay Protocol Summary: 5 uL of culture medium (DMEM containing 10% FBS) per well was dispensed into black wall/clear bottom 1536-well plates using a Multidrop Combi Dispenser (ThermoFisher Scientific, Waltham, MA). After 23 nL compound or DMSO vehicle was transferred into assay plate by a pintool work station (Kalypsys, San Diego, CA), fluorescence intensities in the assay plates were measured by an Envision (PerkinElmer, Shelton, CT) plate reader using three labels for measuring blue, green and red fluorescence at […] 460, 535 and 590nm respectively.
In general terms: qHTS replaces the single test concentration by a dilution series.
`Clc1ccc([C@@H]2C[C@H]3CC[C@@H]2N3)cn1`: the call was inactive.

Regarding `CC(=O)O[C@H]1C[C@H](O[C@H]2[C@@H](O)C[C@H](O[C@H]3[C@@H](O)C[C@H](OC4CC[C@@]5(C)C(CC[C@@H]6[C@@H]5CC[C@]5(C)[C@@H](C7=CC(=O)OC7)[C@@H](O)C[C@]65O)C4)O[C@@H]3C)O[C@@H]2C)O[C@H](C)[C@H]1O[C@@H]1O[C@H](CO)[C@@H](O)[C@H](O)[C@H]1O` (stereo partly specified), the result was inactive. In the case of `COc1cc(C[C@H](C)N)c(OC)cc1Br`, the molecule was classed as inactive. Take `CC[C@@H](O)C(C[C@@H](C)N(C)C)(c1ccccc1)c1ccccc1`: the molecule was classed as inactive. Under `CCC(=O)O[C@](Cc1ccccc1)(c1ccccc1)[C@H](C)CN(C)C` stands “inactive”.

`C#C[C@]1(OC(=O)CCCCCC)CC[C@H]2[C@@H]3CCC4=CC(=O)CC[C@@H]4[C@H]3CC[C@@]21C`: the result was inactive. Under `Cc1ccc2c(c1)[C@]13CCCC[C@@H]1[C@H](C2)N(C)CC3` stands “inactive”; under `CN1CCN=C(c2ccccc2)c2cc(Cl)ccc21`, “inactive”; under `CN1C2CCC1CC(OC(c1ccccc1)c1ccc(Cl)cc1)C2` (stereo unspecified), “inactive”. Under `C[C@]12CC[C@H]3[C@@H](CCC4=CC(=O)CC[C@@]43C)[C@@H]1CC[C@@H]2OC(=O)CCc1ccccc1` stands “inactive”.

Regarding `CCC(=O)O[C@H]1[C@@H](N2CCCCC2)C[C@H]2[C@@H]3CC[C@H]4C[C@H](OC(C)=O)[C@@H](N5CCCCC5)C[C@]4(C)[C@H]3CC[C@@]21C`, the molecule was classed as inactive.
